Source: PubChem BioAssay AID489012 (National Center for Advancing Translational Sciences (NCATS), 2010)
Records with an inconclusive call do not appear. A number with no mark means an inactive call. Activity calls are given as the source filed them. Calls follow the shape of the dose curve; as a rule, active = well fitted activation curve with a large enough effect; inconclusive = small, poorly fitted or top-dose-only effect; inactive = no such curve, though single readings can be large or run the other way.

Each compound was assayed against Relaxin receptor 1 (Homo sapiens) (UniProt Q9HBX9) (assay: qHTS Assay for Agonists of the Relaxin Receptor RXFP1: RXFP1 Hit Validation). Details: HEK293T-RXFP1 cAMP TR-FRET, 30 min; series mostly up to 115 µM; activation: at the top concentration.
Relaxin receptor 1 (Homo sapiens), sequence (Q9HBX9 whole entry, looked up): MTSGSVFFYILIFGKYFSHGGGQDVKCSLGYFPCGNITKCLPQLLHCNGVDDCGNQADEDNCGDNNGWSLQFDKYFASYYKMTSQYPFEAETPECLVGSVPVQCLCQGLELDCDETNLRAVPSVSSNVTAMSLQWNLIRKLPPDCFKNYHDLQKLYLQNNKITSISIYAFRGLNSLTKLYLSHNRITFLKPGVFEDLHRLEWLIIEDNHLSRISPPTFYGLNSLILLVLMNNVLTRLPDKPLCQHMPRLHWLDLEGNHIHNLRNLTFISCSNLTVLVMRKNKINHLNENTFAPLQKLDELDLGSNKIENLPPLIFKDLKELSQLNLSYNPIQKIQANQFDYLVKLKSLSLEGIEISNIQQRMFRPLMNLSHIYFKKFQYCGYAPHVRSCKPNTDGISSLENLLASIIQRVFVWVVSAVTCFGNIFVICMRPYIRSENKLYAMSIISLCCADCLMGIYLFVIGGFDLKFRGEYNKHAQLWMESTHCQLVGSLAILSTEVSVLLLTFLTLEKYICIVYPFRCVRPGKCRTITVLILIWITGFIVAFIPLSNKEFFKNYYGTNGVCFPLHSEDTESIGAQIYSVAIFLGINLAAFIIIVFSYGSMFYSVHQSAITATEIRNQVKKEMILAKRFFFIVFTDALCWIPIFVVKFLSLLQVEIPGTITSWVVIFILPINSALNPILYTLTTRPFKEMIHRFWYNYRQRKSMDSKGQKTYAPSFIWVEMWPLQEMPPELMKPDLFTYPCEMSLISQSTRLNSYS
Also: nearly all actives have a fitted effect of over 65% in size.
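For activation in this document: cAMP rise lowers the TR-FRET signal in lysed cells with PDE4 inhibitor present; 0% = buffer-only basal and 100% = 29 nM porcine relaxin.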
Potency is read from the fitted curve at half-maximal effect.

SMILES	Potency	activation
COC(=O)Cn1cnc2c(C#N)c3n(c2c1=O)CCCC3	24.5 µM (active)	–
Cc1ccccc1NC(=O)c1ccccc1NC(=O)c1ccco1	–	-6.33% [at 125 µM]
CC(=O)Nc1c2c3c(cccc3n(C)c1=O)C(=O)c1ccccc1-2	–	24.1% [at 45 µM]
O=C(Nc1ccccc1C(=O)NCc1ccco1)c1ccccc1	–	16.5% [at 125 µM]
COc1cc(-c2nnc(SCC(=O)N(C)C3CCS(=O)(=O)C3)o2)cc(OC)c1OC (stereo not given)	–	6.14% [at 45 µM]
Nc1nnc(CC(=O)N/N=C/c2ccc(-c3ccc(Cl)cc3Cl)o2)s1	–	6.59%
O=C(Nc1ccccc1C(=O)O)c1ccc(NC(=O)C2CC2)cc1	–	-5.11% [at 45 µM]
CCOC(=O)CNC(=O)CSc1ccc2nnc(-c3cccnc3)n2n1	–	-30%
Cc1nn(CC(=O)NCCN2CCOCC2)c(=O)c2cc3sccc3n12	–	18.1%
Cc1c(C(=O)NNc2cc(=O)n(C)c(=O)n2C)cccc1[N+](=O)[O-]	–	25.3% [at 45 µM]
COc1ccccc1NC(=O)c1sc2nc3n(c(=O)c2c1C)CCC3	–	7.23% [at 45 µM]
CCOC(=O)c1sc(=NC(=O)c2ccc(S(=O)(=O)N(C)c3ccccc3)cc2)n(C)c1C	19.4 µM (active)	–
Cn1c(=O)c2c(nc(SCC(=O)N3CCOCC3)n2C)n(C)c1=O	–	27.2%
O=C(O)c1ccc(CN2C(=O)c3ccc(C(=O)O)cc3C2=O)cc1	–	0.0336%
O=C(O)CNC(=O)c1ccccc1NC(=O)c1ccco1	–	2.24% [at 125 µM]
CC1(C)Cc2nc3sc4c(SCC(=O)NC(c5ccccc5)c5ccccc5)ncnc4c3cc2CO1	4.88 µM (active)	–
CCCC(=O)Nc1ncnc2c1ncn2[C@@H]1O[C@@H]2COP(=O)(O)O[C@H]2[C@H]1OC(=O)CCC	0.774 µM (active)	–
Nc1ncnc2c1ncn2C1OC(CO)C(O)C1O (stereo not given)	1.74 µM (active)	–

SMILES	Potency	activation
Cc1cccn2c(=O)c3cc(C(=O)NC4CCCC4)c(=N)n(CCCN4CCOCC4)c3nc12	–	22.6%
O=C(NCCOC(=O)c1ccc([N+](=O)[O-])cc1)c1cccnc1	–	26.3%
O=C(CCc1nnc2ccc(NCCCN3CCCC3=O)nn12)NCc1ccccc1Cl	–	2.42%
Cc1cc(NC(=O)CSc2ncnc3c2cnn3-c2cccc(Cl)c2)no1	–	15.1% [at 45 µM]
O=C(Nc1ccc(Cl)cc1)Nc1ccccc1Sc1ncc([N+](=O)[O-])s1	–	7.1%
Cc1ccc(CNC(=O)CCc2nnc3ccc(N4CCC5(CC4)OCCO5)nn23)cc1	–	25.6%
Cc1cc(Br)c2nc3c(c(C(=O)O)c2c1)CCCCC3	1.94 µM (active)	–
COc1ccc(CNC(=O)CN2C(=O)NC(C)(c3cccc(Br)c3)C2=O)cc1 (stereo not given)	–	-2.25%
Cc1cc(C)c(NC(=O)CS(=O)CC(=O)Nc2ccc(F)cc2F)c(C)c1 (stereo not given)	–	3.66%
Cc1ccccc1OCC(=O)Nc1sc(C(=O)Nc2cccc(C)c2C)c(C)c1C#N	6.15 µM (active)	–
CC(C)C(=O)Nc1ccc(Nc2ccccc2)cc1	–	-7.21%
Cc1cccn2c(=O)c(/C=C3\SC(=S)NC3=O)c(NCCCN3CCOCC3)nc12	7.74 µM (active)	–
Cc1ccc(Cl)cc1NC(=O)CCCN1C(=O)c2cccnc2C1=O	–	22.7%
O=C(Cn1cnc2c(nnn2-c2ccc(F)cc2)c1=O)NCC1CCCO1 (stereo not given)	8.7 µM (active)	–
COc1ccccc1CNC(=O)CCCc1nnc2n(C)c(=O)c3sccc3n12	–	29.2% [at 45 µM]
Brc1ccc2ncnc(NCc3cccnc3)c2c1	38.9 µM (active)	–
CCc1cc2c(=O)nc3n(c2s1)Cc1ccccc1/C3=C(/O)c1cccc([N+](=O)[O-])c1	5.3 µM (active)	–
